According to the supplement of paper PMC9477273:

Test system: DRIVER-selected RNA biosensor (aptazyme) pool
Assay: maximum fold change of ribozyme cleavage across biosensor pool versus no-compound control; higher = stronger biosensor response (ligand inhibits cleavage)
Settings: 10 µM
Summary of the method: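 Values are the maximum fold change of cleavage over all biosensors in a CleaveSeq assay, defined as the cleaved:uncleaved read-fraction ratio against a no-compound condition after correction with reference sequences. The 1,730 array-resynthesized ribozyme biosensors were T7-transcribed for 15–30 min at 37°C with 9 mM rNTPs and a single compound at 10 µM final, then reverse-transcribed at 50°C. Read counts came from Illumina sequencing of PCR-barcoded cleaved and uncleaved products.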

Row | SMILES | maximum fold change
1 | CCOC(=O)c1ccc(-c2sc3nc(N4CCOCC4)c4c(c3c2N)CC(C)(C)OC4)o1 | 2.03
2 | Clc1ccc2nc3c4ccccc4cnn3c2c1 | 3.12
3 | N#C/C(=Cc1c(Oc2ccc(cc2)C)nc2n(c1=O)cccc2)/C(=O)OC | 5.19
4 | COc1ccccc1OCCCn1cccc1/C=C1\C(=N)N2N=C(N3CCOCC3)SC2=NC1=O | 2.03
5 | Cc1ccc(-c2noc(CCC(=O)N3CCN(Cc4ccccc4)CC3)n2)cc1 | 3.6
6 | Cc1cc(NC(=O)CSc2nc3ncccc3c(=O)n2CCc2ccccc2)[nH]n1 | 3.45
7 | CCOc1ccccc1-n1cc2c(c1-c1cccc(C)c1)c(=O)n(C)c(=O)n2C | 1.83
8 | Brc1ccc(/C=N/c2nc3ccccc3n2CCN2CCCCC2)cc1 | 2.07
9 | O=C(Cc1cn(Cc2cccc(Cl)c2)c2ccccc12)N1CCCC1 | 3.3
10 | O=c1oc2cc(O)ccc2c2ccccc12 | 2.57
11 | CCCOc1ccc(C2c3c(oc4ccccc4c3=O)C(=O)N2c2nccs2)cc1 (stereo unspecified) | 8.73
12 | Cn1c(=O)[nH]c(=O)c2c1nc(NCCCn1ccnc1)n2CCCc1ccccc1 | 1.96
13 | N/C(=N\OC(=O)N1CCOCC1)c1cccnc1 | 3.37
14 | COc1ccc(-c2cc(-c3nc4c5c(ncn4n3)CCC5)n[nH]2)cc1 | 1.38
15 | COc1ccc2nc3oc(C(=O)NCCCN4CCC(Cc5ccccc5)CC4)cc3cc2c1 | 5.98
16 | O=c1cc(-c2ccccc2)[nH]c2nc(C(F)(F)F)nn12 | 3.78

Row | SMILES | maximum fold change
17 | CCOc1ccc(CCNC(=O)CCn2c(=O)c3cccn3c3cccnc32)cc1OCC | 2.67
18 | COc1ccc(C(=O)/C=C2\Nc3ccc(C(=O)NCc4cccc(OC)c4)cc3NC2=O)cc1 | 7.89
19 | O=S(=O)(NCc1ccccn1)c1ccc(Br)cc1Br | 1.99
20 | COc1cccc(-c2nc3sc4c(c3c(=O)n2CC(=O)NC2CCCCC2)CCCC4)c1 | 1.74
21 | CC(NC(=O)/C=C/c1ccccc1Cl)c1ccccc1 (stereo unspecified) | 2.1
22 | C=C(C)Cn1c(NCCCN2CCOCC2)nc2c1c(=O)[nH]c(=O)n2C | 2.3
23 | CCOC(=O)C1=C(C)Nc2nc(-c3cccs3)nn2C1c1ccc(C#N)cc1 (stereo unspecified) | 1.85
24 | CCOC(=O)c1c(NC(=O)COc2ccc(Cl)cc2Cl)sc2c1CCC2 | 3.01
25 | O=C(NCC(=O)N1CCOCC1)c1ccccc1 | 1.78
26 | COc1ccc(OC)c(C2C3=C(CC(C)(C)CC3=O)OC3=C2C(=O)CC(C)(C)C3)c1 | 2.36
27 | COc1cccc(-c2cc(C(=O)NC3CCCc4ccccc43)[nH]n2)c1 (stereo unspecified) | 1.96
28 | CCOC(=O)c1cnc(SC)nc1N | 3.4
29 | N#C/C(=Cc1c(Oc2ccccc2)nc2n(c1=O)cccc2)/c1nc2c(s1)cccc2 | 21
30 | Cc1cc(C)c(Cn2c(C)c(CNCc3cccc(Cl)c3)c(C(=O)O)c2C)c(C)c1 | 1.74
31 | CCOCCCNC(=O)/C(C#N)=C/c1c(Oc2ccc(Br)cc2)nc2ccccn2c1=O | 3.31
